Sampled rows, rich in hits. Any-hit rate of the full collection: about 4.2%.
15-hLO inh – qHTS Assay for Inhibitors of 15-hLO (15-human lipoxygenase); Polyunsaturated fatty acid lipoxygenase ALOX15 (Homo sapiens), P16050; purified 15hLO-1, xylenol orange hydroperoxide absorbance; Potency, µM (doses to about 57.1 µM), inactives show top-dose activity change, negative = inhibition, hits mostly inhibitors; 74,000 tested, 1.4% active; AID 887, 2007; also: potency is read from the fitted curve at half-maximal effect; % is scaled to controls: 0 for no effect and ±100 for the full control effect; nearly all actives have a fitted effect of over 55% in size
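Purified human 15hLO-1 (40 nM) in 25 mM Hepes pH 7.5, 0.01% Triton X-100, preincubated 15 min RT with compound, then 50 uM arachidonic acid for 6 min. Hydroperoxide read by ferrous/xylenol orange, 30 min; 573/405 nm absorbance ratio gave progress.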
ERK AVP block – qHTS Assay for Inhibitors of the ERK Signaling Pathway using a Homogeneous Screening Assay; HEK293-V1b, vasopressin-stimulated pERK AlphaScreen; Potency, µM (doses to about 57.5 µM), without a hit: top-dose activity, negative = inhibition, hits mostly inhibitors; 72,000 tested, 0.99% active; AID 995, 2007; also: potency is read from the fitted curve at half-maximal effect; % is scaled to controls: 0 for no effect and ±100 for the full control effect; nearly all actives have a fitted effect of over 55% in size
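qHTS, compounds titrated on V1b-expressing HEK293 cells. Preincubation 30 min at 37C, vasopressin 25 nM for 5 min, lysis 10 min, bead incubation 5 hr at room temperature.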
YjeE inh – qHTS Assay for Inhibitors of YjeE; tRNA threonylcarbamoyladenosine biosynthesis protein TsaE (Escherichia coli (strain …; purified YjeE enzyme, qHTS inhibition assay; Potency, µM; 71,000 tested, 0.05% active
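Fluorescence polarization of a BODIPY Texas Red–ADP probe (2 uM) bound to purified YjeE (10 uM) was read after 15 min room-temperature incubation with compounds. Loss of polarization marks inhibitors; ADP serves as titrated control.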
Pol III holo inh – qHTS Assay for Inhibitors of DNA Polymerase III Holoenzyme System | reconstituted DNA polymerase III holoenzyme replication, biochemical | 71,000 tested, 0.25% active | Potency, µM (highest dose often 57.1 µM), without a hit: top-dose activity change, negative = inhibition; also: potency is read from the fitted curve at half-maximal effect; % is scaled to controls: 0 for no effect and ±100 for the full control effect
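Reconstituted *E. coli* holoenzyme (0.35 nM Pol III, 1 nM beta, 154 nM SSB, 2 nM primase) was preincubated with compound for 15 min at RT. Synthesis on 1.4 nM ssM13Gori ran 35 min, then was stopped with PicoGreen/EDTA and read as dsDNA fluorescence.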
Tau fil binding – qHTS Assay for Tau Filament Binding | AID 596, 2007 | Potency, µM (top dose mostly 57.1 µM), inactives show top-dose activity change, negative = inhibition | recombinant tau filaments, thioflavin S fluorescence, 15 h; filaments grown with octadecylsulfate alongside compound | 71,000 tested, 2% active;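 also: potency is read from the fitted curve at half-maximal effect; % is scaled to controls: 0 for no effect and ±100 for the full control effect; actives lower thioflavin S fluorescence by blocking filaments or displacing dye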
Target sequence (P10636 whole entry, looked up): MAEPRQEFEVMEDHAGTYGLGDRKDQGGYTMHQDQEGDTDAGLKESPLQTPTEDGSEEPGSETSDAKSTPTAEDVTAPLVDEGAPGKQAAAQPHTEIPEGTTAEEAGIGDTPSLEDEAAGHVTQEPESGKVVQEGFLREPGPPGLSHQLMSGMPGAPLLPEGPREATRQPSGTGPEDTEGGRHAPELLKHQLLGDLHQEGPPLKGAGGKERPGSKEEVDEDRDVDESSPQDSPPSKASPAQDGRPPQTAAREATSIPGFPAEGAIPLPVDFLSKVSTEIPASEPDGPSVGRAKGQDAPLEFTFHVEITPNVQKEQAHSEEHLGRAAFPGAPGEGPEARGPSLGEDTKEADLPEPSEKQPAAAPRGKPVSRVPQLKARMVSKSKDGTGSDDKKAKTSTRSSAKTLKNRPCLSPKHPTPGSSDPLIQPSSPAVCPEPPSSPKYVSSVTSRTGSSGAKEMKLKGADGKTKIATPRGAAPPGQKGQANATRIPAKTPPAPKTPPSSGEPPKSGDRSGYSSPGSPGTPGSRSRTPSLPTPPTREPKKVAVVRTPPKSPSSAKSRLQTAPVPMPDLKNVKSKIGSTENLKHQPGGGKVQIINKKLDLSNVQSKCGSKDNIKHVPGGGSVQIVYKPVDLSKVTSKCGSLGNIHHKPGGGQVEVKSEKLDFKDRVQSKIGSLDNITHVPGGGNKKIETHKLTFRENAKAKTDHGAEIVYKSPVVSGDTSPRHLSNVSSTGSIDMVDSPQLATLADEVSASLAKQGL
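His-tagged recombinant human tau (exons 2, 3, 10; 1 uM final) fibrillized with 30 uM sodium octadecylsulfate, 15 h at 37 C, in pH 7.4 HEPES buffer with 10 uM thioflavine S and 5 mM DTT. Reduced ThS fluorescence (450/510 nm) marks activity.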
Hsp90 Hop PPI – qHTS Assay for Disrupters of an Hsp90 Co-Chaperone Interaction | AlphaScreen TPR2A-His6 binding biotin-Hsp90 C-terminal peptide | Potency, µM (highest dose often 57 µM), for inactives: top-dose activity change, negative = inhibition | 71,000 tested, 0.44% active | AID 595, 2007; active = well fitted curve in either direction with a large enough effect; inconclusive = small, poorly fitted or top-dose-only effect, or another doubt; also: potency is read from the fitted curve at half-maximal effect; % is scaled to controls: 0 for no effect and ±100 for the full control effect
* marks the source's active call; other numbers are inactive results; i = inactive; ? = inconclusive; . = not tested or not shown; [ ] = remark or other dose. Unless noted, calls follow the shape of the dose curve; as a rule, active = well fitted curve in the direction sought with a large enough effect; inconclusive = small, poorly fitted or top-dose-only effect, or another doubt; inactive = no such curve, though single readings can be large; an effect the other way counts as inactive or inconclusive.

SMILES	15-hLO inh	ERK AVP block	YjeE inh	Pol III holo inh	Tau fil binding	Hsp90 Hop PPI
Cc1cc(NC(=O)c2ccccc2-c2ccccc2C(=O)O)no1	-18%	14%	i	3%	-9%	-4%
COc1ccc2[nH]c(=O)c(CN(Cc3nnnn3Cc3ccccc3)CC3CCCO3)cc2c1 (stereo not drawn)	?	-6%	i	-7%	46%	-6%
OCCN1CCN(c2ncnc3nc[nH]c23)CC1	?	.	i	1%	25µM*	-5%
CCOC(=O)c1cnc2c(C)c(Cl)ccc2c1N1CCOCC1	6%	-13%	i	-2%	-9%	-2%[2.3 µM]
CC(=O)N(CCCN(C)C)CCC(C)CCC=C(C)C (stereo not drawn)	-29%	18%	i	0%	-25%	-2%
O=C1CCCC2=C1C(c1ccc(Br)cc1)c1c([nH]c(=S)[nH]c1=O)N2 (stereo not drawn)	25µM*	-10%	i	3%	8%	-4%
Cc1noc(C)c1C(=O)N1CCC[C@@]2(CCN(c3cccc(-c4ccccc4)c3)C2)C1	?	?	i	-14%	3%	0%
Cc1cccc(NC(=O)CSc2nnc(Cn3nnc(-c4ccccc4)n3)n2-c2ccccc2)c1	-13%	-1%	i	-6%	25%	-1%
Cc1nnc(SCCC(=O)Nc2nc(-c3ccccc3)ns2)s1	?	32µM*	i	-1%	-25%	3%
Cc1ccc(C2C(C#N)=C(N)Oc3n[nH]c(-c4cccs4)c32)s1 (stereo not drawn)	25µM*	-19%	i	-9%	-13%	-7%
COCCCn1c(-c2ccco2)nc2ccccc2c1=O	2%	-17%	i	-4%	6%	-5%
O=C(Nc1cccc2ccccc12)N1CCN(Cc2ccccc2)CC1	0.63µM*	33%	i	-4%	-3%	?
Cc1cc(=O)oc2c1ccc1oc(/C(=N/O)c3ccccc3)c(C)c12	7.9µM*	-18%	i	-3%	94%	-6%
O=S(=O)(NCCCCCCc1ccccc1)c1cccc2c(Cl)cccc12	-8%[25.6 µM]	35%	i	-1%	?	40µM*
CN1CCN(c2ccccc2NC(=O)c2ccc(Br)o2)CC1	-5%	20µM*	i	-4%	6%	-12%
c1c2c(cc3sc(N4CCOCC4)nc13)OCO2	?	11%	i	-3%	-8%	-1%
Cc1nc2sccn2c1-c1nc(-c2cc3ccccc3o2)cs1	0%	-18%	i	1%	430%	-4%
O=C(CN1C(=O)c2ccccc2S1(=O)=O)NCCSc1ccccc1	0%	-6%	i	2%	-3%	-1%
COc1ccc(CNc2ncnc3ccc(-c4ccccc4C#N)cc23)c(OC)c1	-9%	-14%	i	0%	398%	-3%
NCCCCCCCCCCNS(=O)(=O)c1cccc2c(Cl)cccc12	?	-1%	i	0%	113%	-5%
c1nc(N2CCCC2)c2[nH]cnc2n1	3%	32µM*	i	-1%	2%	1%
CCn1cc(C(=O)OCC(=O)OC2CC(C)CCC2C(C)C)c(=O)c2ccc(C)nc21 (stereo not drawn)	4%	25µM*	i	6%	94%	-3%
O=[N+]([O-])c1ccc2c(N=Nc3ccc4ccccc4c3O)c(O)cc(S(=O)(=O)O)c2c1	3.2µM*	-20%[11.5 µM]	7.9µM*	-19%[11.4 µM]	3.2µM*	?
CCc1cccc2nc3c(c([Si](CC)(CC)CC)c12)Cn1c-3cccc1=O	.	-11%	i	1%	20µM*	25µM*
CCCC(=Nc1ccccc1)C1=C(O)C(C(=O)OC)C(C)(C)CC1=O (stereo not drawn)	-2%	0%	i	-1%	11%	0%
SMILES	15-hLO inh	ERK AVP block	YjeE inh	Pol III holo inh	Tau fil binding	Hsp90 Hop PPI
O=C(O)c1ccc(Cl)c2c1C1C=CCC1C(c1ccccn1)N2 (stereo not drawn)	16µM*	?	40µM*	?	i	?
c1ccc(-n2nnc3c(N4CCOCC4)ncnc32)cc1	-12%	-14%	i	-2%	-3%	0%
CCN(CC)c1ccc(NS(=O)(=O)c2ccc3c(c2)oc(=O)n3C)c(C)c1	20µM*	?	i	-12%	-19%	-6%
CCc1nc(SCC(=O)N2CCN(C(=O)c3ccco3)CC2)c2c3c(sc2n1)CCCC3	-12%	20µM*	i	0%	16%	-1%
CCOC(=O)CNC(=O)CSc1ncnc2c1cnn2-c1ccccc1	4%	-11%	i	-4%	-8%	-1%
Cc1cccc(N2CCN(C(=O)c3cn(C)c(=O)c4c3c3ccccc3n4C)CC2)c1C	?	20µM*	i	6%	65%	-18%
CN1CCc2c(sc3c2C(=O)NC(c2cccc(OC(=O)c4cccs4)c2)N3)C1 (stereo not drawn)	-29%	9%	i	16%	i	-1%[2.3 µM]
COc1cccc(NS(=O)(=O)c2ccc(S(=O)(=O)N3CCOCC3)cc2)c1	-1%	-2%	i	-7%	-7%	-4%
CN1CCN(CCCN2c3ccccc3Sc3ccc(S(=O)(=O)N(C)C)cc32)CC1	19%[25.6 µM]	19%[25.7 µM]	i	-5%[25.6 µM]	-28%[25.6 µM]	-5%[26 µM]
COC(=O)c1ccc(CCc2cc(O)ccc2O)cc1	1.6µM*	17%[11.5 µM]	i	-9%[11.4 µM]	3%[11.4 µM]	0%[11 µM]
COc1ccccc1NC(=O)N1c2ccc(F)cc2CCC1C (stereo not drawn)	4%	13%	i	-1%	-2%	4%
CC(=O)NCCNc1ncncc1-c1ccc(N(C)C)cc1	13µM*	-20%	i	-3%	6%	-4%
CN1/C(=C/C(=O)c2nc(S(C)(=O)=O)ncc2Cl)C(C)(C)c2ccccc21	-15%	13%	i	1%	10µM*	-25%
COCCn1c(C)nc2oc3ccc(Br)cc3c(=O)c2c1=O	8%	4%	i	-9%	16µM*	-6%
CC(=O)Nc1cccc(Cn2cccn2)c1	1%	-13%	i	-11%	16%	-2%

Screens as filed in PubChem BioAssay.
